Results on 40 molecules are retold here after the supplement of paper PMC6522484.

Structures are written as SMILES. ± gives the standard deviation of the averaged measurements.

This assay concerns DLD1. The assay is described as follows: cell viability (CellTiter-Glo) relative to plate median (fraction of plate median); higher = more viable cells. To be noted: 5 µM; treatment time 24 h; reporter: 7TFP. The method in brief: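 Signals from firefly luciferase or CellTiterGlo readouts were normalised well by well to the plate median using webcellHTS2, additively and with no log transformation. They came from colorectal cancer cell lines stably holding lentiviral TCF/Wnt firefly luciferase reporters (7TFP or TCF4/Wnt), treated with library compounds at a final 5 µM for 24 h. The mean of two independent replicates is given.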
For `CC(=O)O[C@@H]1C[C@H]2C(C)(C)C(=O)C=C[C@]2(C)[C@H]2CC[C@@]3(C)[C@H](c4ccoc4)OC(=O)[C@H]4O[C@]43[C@@]21C`, the cell viability worked out at 1.01 ± 0.025.
`O=C(O)CCc1nc(-c2ccccc2)c(-c2ccccc2)o1`: the cell viability was determined as 0.846 ± 0.15.
The result for `Oc1cc(O)c2c(c1)O[C@H](c1ccc(O)c(O)c1)[C@@H](O)C2` reads 1.03 ± 0.014; that for `C[n+]1c2cc(N)ccc2cc2ccc(N)cc21`, 1.05 ± 0.014.
The result for `CC1(C)C(=O)C=C[C@@]2(C)C1CC(=O)[C@@]1(C)C3=CC(=O)O[C@@H](c4ccoc4)[C@]3(C)CCC12` (stereo not given in full) reads 0.921 ± 0.04.
Regarding `OCc1ccccc1O`, the cell viability was 1.11 ± 0.14.
Next, `CN1CCc2c(c3ccccc3n2Cc2ccccc2)C1`: 1.01 ± 0.051.
Take `CC1CCC(C(C)C)C(O)C1` (stereo not given): the cell viability was 1.05 ± 0.1.
Next, `CC1CC2C3CCC4=CC(=O)C=CC4(C)C3(F)C(O)CC2(C)C1C(=O)CO` (stereo not given): 0.954 ± 0.033; `O=[N+]([O-])c1cccc2c(Br)[nH]nc12`: 0.994 ± 0.0057.
Take `O=c1c(-c2ccc(O)cc2)coc2cc(O)ccc12` [Daidzein (Biofocus)]: the cell viability was 1.02 ± 0.03.
With `CC[N+](C)(C)c1cccc(O)c1`, the cell viability turned out to be 0.956 ± 0.091.
`C[C@@H]1O[C@@H](OC[C@H]2O[C@@H](Oc3c(-c4ccc(O)c(O)c4)oc4cc(O)cc(O)c4c3=O)[C@H](O)[C@@H](O)[C@@H]2O)[C@H](O)[C@H](O)[C@H]1O` [RUTOSIDE  (rutin)] had a cell viability of 0.972.
Regarding `CCN(CC)CCOC(=O)C(Cc1cccc2ccccc12)CC1CCCO1` (stereo not given), the cell viability turned out to be 1.095 ± 0.0071.
Regarding `COc1c(N2CCNC(C)C2)c(F)cc2c(=O)c(C(=O)O)cn(C3CC3)c12` (stereo not given), the cell viability is 0.925 ± 0.18.
Consider `Cc1cc(C(C)(C)CC(C)(C)C)ccc1OCCOCC[N+](C)(C)Cc1ccccc1`, for which the cell viability is 1.02 ± 0.069.
`CN1CCN(CCCN2c3ccccc3Sc3ccc(C(F)(F)F)cc32)CC1` had a cell viability of 0.999 ± 0.0014.
For `COC1=C[C@@H](C)[C@@H]2C[C@H]3OC(=O)C[C@H]4C(C)=C(OC)C(=O)[C@H]([C@@]2(C)C1=O)[C@@]34C`, the cell viability came to 0.975 ± 0.064.
The result for `CCOC(=O)N1CCC(=C2c3ccc(Cl)cc3CCc3cccnc32)CC1` reads 0.987 ± 0.047.
In turn, `CCCCCC1C(=O)CCC1CC(=O)O` (stereo not given) showed a cell viability of 1.02 ± 0.25.
`CNC[C@H](O)c1cccc(O)c1` came in with a cell viability of 1.02 ± 0.033.
For `CN1CCC(OC(c2ccccc2)c2ccccc2)CC1`, the cell viability was found to be 0.969 ± 0.044.
For the molecule `CC(=O)O[C@@H]1CC[C@@]2(C)C(C[C@@H](OC(C)=O)[C@@]3(C)C4=CC(=O)O[C@@H](c5ccoc5)[C@]4(C)CCC23)C1(C)C` (stereo partly drawn) [3alpha-ACETOXYDIHYDRODEOXYGEDUNIN], the cell viability amounted to 1 ± 0.021.
`CC(=O)O[C@H]1C[C@@H](O)C(C)(C)[C@@H]2C[C@@H](OC(C)=O)[C@]3(C)[C@H](CC[C@@]4(C)[C@@H](c5ccoc5)OC(=O)[C@H]5O[C@@]534)[C@@]12C` yielded a cell viability of 1.04 ± 0.069.
In turn, `CN1CCC(=C2c3ccccc3CC(=O)c3sccc32)CC1` gave a cell viability of 0.988 ± 0.046.
The molecule `CC(C)=CCC1=C(O)C(=O)c2ccccc2C1=O` registered a cell viability of 1.055 ± 0.0071.
The molecule `C1CCC(C(CC2CCCCN2)C2CCCCC2)CC1` (stereo not given) yielded a cell viability of 1.05 ± 0.05.
Molecule `NS(=O)(=O)c1cc(C(=O)O)c(NCc2ccco2)cc1Cl` registered a cell viability of 0.993 ± 0.0099.
With `CC(O)(P(=O)(O)O)P(=O)(O)O`, the cell viability turned out to be 0.949 ± 0.073.
`CO[C@@]12[C@H](COC(N)=O)C3=C(C(=O)C(C)=C(N)C3=O)N1C[C@@H]1N[C@@H]12` gave a cell viability of 1.12 ± 0.057.
On to `C1CNCCN1`, for which the cell viability turned out to be 1.004 ± 0.0092.
The result for `COc1cc2occ(-c3ccccc3)c(=O)c2c(OC)c1C` reads 0.982 ± 0.015.
Turning to `CCSC(=N)N`, the cell viability is 0.954 ± 0.046.
`O=C1CC2(CCCC2)CC(=O)N1CCCCN1CCN(c2ncccn2)CC1`: the cell viability turned out to be 1.02 ± 0.028.
`CC(=O)N(O)CCCCCNC(=O)CC(O)(CC(=O)NCCCCCN(O)C(C)=O)C(=O)O` [Arthrobactin] had a cell viability of 0.989 ± 0.03.
As for `Nc1ccc(C(=O)Oc2ccccc2)c(O)c1`, the cell viability stood at 1.05 ± 0.096.
Regarding `CC(=O)O[C@@H]1CC2C(C)(C)[C@H](O)C[C@H](O)[C@@]2(C)C2CC[C@]3(C)C(=CC(=O)O[C@@H]3c3ccoc3)[C@]21C` (stereo not given in full), the cell viability is 0.961 ± 0.098.
`COc1cccc2c1CCC1=CC(=O)CC[C@@]12C` came in with a cell viability of 1.09 ± 0.099.
The result for `C[C@@H]1O[C@H]2O[C@@H]3[C@@H](C)OC(c4ccc5c(c4O)C(=O)c4ccc(C[C@@](C)(O)CC(=O)O)c(O)c4C5=O)C[C@H]3O[C@H]2CC1=O` (stereo not given in full) [Fridamycin D] reads 1.14 ± 0.099.
In the case of `COc1ccc2c(c1)OCC(Cc1ccc(OC)c(O)c1)C2=O` (stereo not given), the cell viability was found to be 0.937 ± 0.0099.
